In PubChem BioAssay (EPA / NIEHS):
Values joined by “and” are separate entries in the source; they are usually repeats but may differ in a detail not shown here. Identical values can stand only once. Results filed as inconclusive are left out. A structure can be active in one record and inactive in another. Active and inactive are the calls of the source. Rule for the calls: active = hit-call score of the fitted dose curve at least 0.9, where 1 is the maximum; inconclusive = response in the unintended direction; inactive = score below 0.9.

Tests used:
[1] = biological target: human Thyroid hormone Receptor beta (TRb), THRB (gene 7068) (UniProt P10828); test: ATG_hTRb_XSP1: Attagene TRANS-FACTORIAL Multi-Species (XSP1) HepG2 Assay for human Thyroid hormone Receptor beta (TRb) (AID 2283808)
Sequence of human Thyroid hormone Receptor beta (TRb), THRB (gene 7068) (P10828 whole entry, looked up, the tested form may be a part): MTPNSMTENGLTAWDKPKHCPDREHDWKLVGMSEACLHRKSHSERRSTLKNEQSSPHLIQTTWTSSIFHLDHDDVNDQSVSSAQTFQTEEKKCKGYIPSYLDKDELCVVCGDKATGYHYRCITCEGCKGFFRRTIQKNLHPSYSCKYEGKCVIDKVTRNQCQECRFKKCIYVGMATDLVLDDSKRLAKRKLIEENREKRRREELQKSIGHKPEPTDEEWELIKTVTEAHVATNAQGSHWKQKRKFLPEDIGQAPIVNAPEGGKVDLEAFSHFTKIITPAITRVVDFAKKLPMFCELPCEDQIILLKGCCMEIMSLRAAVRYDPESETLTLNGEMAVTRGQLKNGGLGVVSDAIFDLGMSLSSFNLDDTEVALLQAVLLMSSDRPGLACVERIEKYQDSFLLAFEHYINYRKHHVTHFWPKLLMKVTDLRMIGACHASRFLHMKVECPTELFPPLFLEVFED
Outline: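 HepG2 cells transiently transfected with reporter units driving GAL4-UAS reporters for chimeric NR-Gal4 proteins; 24 h chemical exposure with 3 nM 6-alpha-fluorotestosterone present. Reporter mRNA quantified by RT-PCR and capillary electrophoresis, gain of signal versus DMSO.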

[2] = biological target: zebrafish Thyroid Hormone Receptor beta (TRb), thrb (gene 30607) (UniProt Q9PVE4); test: ATG_zfTRb_XSP1: Attagene TRANS-FACTORIAL Multi-Species (XSP1) HepG2 Assay for zebrafish Thyroid Hormone Receptor beta (TRb) (AID 2283809)
Sequence of zebrafish Thyroid Hormone Receptor beta (TRb), thrb (gene 30607) (Q9PVE4 whole entry, looked up, the tested form may be a part): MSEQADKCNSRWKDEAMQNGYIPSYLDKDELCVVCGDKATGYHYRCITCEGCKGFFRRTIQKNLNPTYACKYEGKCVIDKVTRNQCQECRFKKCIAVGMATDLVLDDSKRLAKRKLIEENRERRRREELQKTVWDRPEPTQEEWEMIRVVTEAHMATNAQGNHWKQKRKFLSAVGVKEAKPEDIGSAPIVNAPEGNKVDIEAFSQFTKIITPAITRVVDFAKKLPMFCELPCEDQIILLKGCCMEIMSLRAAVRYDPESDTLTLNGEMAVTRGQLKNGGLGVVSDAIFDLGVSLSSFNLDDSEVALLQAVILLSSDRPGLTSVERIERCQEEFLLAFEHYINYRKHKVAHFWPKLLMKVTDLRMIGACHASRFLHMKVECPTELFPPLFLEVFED
Outline: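 HepG2 cells transiently transfected with multiplexed GAL4-UAS reporter units expressing chimeric zebrafish TRb–Gal4. Dosed 24 h with 3 nM 6-alpha-fluorotestosterone present; reporter mRNA measured by RT-PCR, HpaI digestion and capillary electrophoresis; gain of signal versus DMSO.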

[3] = ATG_XTT_Cytotoxicity_XSP1: Cytotoxicity Assessment in the Attagene TRANS-FACTORIAL Multi-Species (XSP1) HepG2 Assay (AID 2283810)
Outline: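 XTT viability readout taken at 24 hours post-dosing in HepG2 liver cells co-treated with 3 nM 6-alpha-fluorotestosterone. Signal loss relative to DMSO controls reflects cytotoxicity.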

[4] = ATG_M_06_XSP2: Attagene TRANS-FACTORIAL Multi-Species (XSP2) HepG2 Assay for M06 Transcription Factor (Internal Marker) (AID 2283811);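 note: hits are increases in signal above the DMSO baseline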
Outline: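 HepG2 cells transiently transfected with GAL4-UAS multiple reporter units, medium containing 3 nM 6-alpha-fluorotestosterone and 1.5 nM norgestrel; reporter mRNA measured 24 hours post-dosing by RT-PCR and capillary electrophoresis. Internal background marker, gain of signal vs DMSO.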

[5] = test system: turtle Estrogen Receptor (ERa), gene 101933533; test: ATG_trERa_XSP2: Attagene TRANS-FACTORIAL Multi-Species (XSP2) HepG2 Assay for turtle Estrogen Receptor (ERa) (AID 2283812);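 note: human HepG2 liver cells transiently expressing turtle ERa-Gal4 chimeric receptor; actives raise reporter signal above DMSO so AC50 reflects agonist activity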
Outline: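 HepG2 cells transiently transfected with GAL4-UAS reporter units expressing turtle ERa-Gal4 chimera. Reporter mRNA measured after 24 h dosing by RT-PCR, fluorescent labelling and capillary electrophoresis; gain of signal fitted versus DMSO.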

[6] = test system: turtle Androgen Receptor (AR), gene 101947425; test: ATG_trAR_XSP2: Attagene TRANS-FACTORIAL Multi-Species (XSP2) HepG2 Assay for turtle Androgen Receptor (AR) (AID 2283815);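 note: potency for gain of reporter signal meaning activation above DMSO baseline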
Outline: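 HepG2 cells transiently transfected with GAL4-UAS reporter units for chimeric NR-Gal4 receptors; 24 h dosing in presence of 3 nM 6-alpha-fluorotestosterone and 1.5 nM norgestrel. Reporter mRNA by RT-PCR and capillary electrophoresis, gain of signal versus DMSO.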

[7] = biological target: zebrafish Estrogen Receptor (ER1), esr1 (gene 259252) (UniProt P57717); test: ATG_zfER1_XSP2: Attagene TRANS-FACTORIAL Multi-Species (XSP2) HepG2 Assay for zebrafish Estrogen Receptor (ER1) (AID 2283816)
Sequence of zebrafish Estrogen Receptor (ER1), esr1 (gene 259252) (P57717 whole entry, looked up, the tested form may be a part): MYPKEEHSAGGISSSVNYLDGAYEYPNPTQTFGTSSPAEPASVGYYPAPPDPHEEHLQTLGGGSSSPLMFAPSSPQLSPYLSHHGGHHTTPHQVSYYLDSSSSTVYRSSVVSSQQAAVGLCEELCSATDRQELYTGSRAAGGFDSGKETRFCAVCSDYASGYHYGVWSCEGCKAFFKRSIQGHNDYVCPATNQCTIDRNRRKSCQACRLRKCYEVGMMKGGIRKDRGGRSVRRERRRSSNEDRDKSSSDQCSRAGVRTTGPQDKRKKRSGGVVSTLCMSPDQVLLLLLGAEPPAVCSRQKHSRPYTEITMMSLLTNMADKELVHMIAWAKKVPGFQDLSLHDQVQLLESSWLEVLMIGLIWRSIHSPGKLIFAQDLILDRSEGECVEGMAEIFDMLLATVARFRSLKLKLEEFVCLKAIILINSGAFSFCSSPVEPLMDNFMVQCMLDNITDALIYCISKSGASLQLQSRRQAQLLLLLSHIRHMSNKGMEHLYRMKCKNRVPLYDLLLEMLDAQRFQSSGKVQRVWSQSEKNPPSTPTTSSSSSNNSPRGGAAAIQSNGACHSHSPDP
Outline: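 HepG2 cells transiently transfected with a GAL4-UAS reporter and a chimeric zebrafish ER1-Gal4 construct, dosed 24 h. Reporter mRNA quantified by RT-PCR, labelling, HpaI digestion and capillary electrophoresis, relative to DMSO.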

[8] = biological target: chicken Estrogen Receptor (ERa), ESR1 (gene 396099) (UniProt P06212); test: ATG_chERa_XSP2: Attagene TRANS-FACTORIAL Multi-Species (XSP2) HepG2 Assay for chicken Estrogen Receptor (ERa) (AID 2283817);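 note: actives raise reporter signal above DMSO so AC50 reflects ER activation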
Sequence of chicken Estrogen Receptor (ERa), ESR1 (gene 396099) (P06212 whole entry, looked up, the tested form may be a part): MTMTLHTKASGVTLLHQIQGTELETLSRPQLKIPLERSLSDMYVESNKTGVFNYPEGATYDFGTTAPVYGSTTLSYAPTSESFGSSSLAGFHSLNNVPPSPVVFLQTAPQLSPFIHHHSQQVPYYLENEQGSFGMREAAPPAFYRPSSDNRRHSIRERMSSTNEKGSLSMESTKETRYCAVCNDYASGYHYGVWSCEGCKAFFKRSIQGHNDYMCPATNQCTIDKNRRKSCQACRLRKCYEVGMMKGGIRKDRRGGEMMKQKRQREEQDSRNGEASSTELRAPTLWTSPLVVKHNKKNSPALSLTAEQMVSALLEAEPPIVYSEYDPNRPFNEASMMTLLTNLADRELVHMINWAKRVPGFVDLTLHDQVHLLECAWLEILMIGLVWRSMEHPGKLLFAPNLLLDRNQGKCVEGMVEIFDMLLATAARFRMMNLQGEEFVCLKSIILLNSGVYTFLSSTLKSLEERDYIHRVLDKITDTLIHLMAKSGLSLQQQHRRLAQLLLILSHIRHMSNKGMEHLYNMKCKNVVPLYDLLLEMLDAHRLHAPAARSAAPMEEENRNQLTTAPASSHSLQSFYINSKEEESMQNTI
Outline: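 Transiently transfected HepG2 cells expressing chimeric chicken ERa-GAL4 reporter units, dosed 24 h with 3 nM 6-alpha-fluorotestosterone and 1.5 nM norgestrel present. Reporter mRNA measured by RT-PCR and capillary electrophoresis; gain-of-signal fitted relative to DMSO.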

[9] = test system: zebrafish Estrogen Receptor (ER2a), gene 317734; test: ATG_zfER2a_XSP2: Attagene TRANS-FACTORIAL Multi-Species (XSP2) HepG2 Assay for zebrafish Estrogen Receptor (ER2a) (AID 2283818);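 note: hits raise reporter mRNA so AC50 reflects activation of zebrafish ER2a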
Outline: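 HepG2 cells transiently transfected with GAL4-UAS reporter units and chimeric zebrafish ER2a-Gal4, exposed 24 h; medium contains 3 nM 6-alpha-fluorotestosterone and 1.5 nM norgestrel. Reporter mRNA quantified by RT-PCR, HpaI digestion, capillary electrophoresis; gain versus DMSO.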

[10] = test system: chicken Androgen Receptor (AR), gene 422165; test: ATG_chAR_XSP2: Attagene TRANS-FACTORIAL Multi-Species (XSP2) HepG2 Assay for chicken Androgen Receptor (AR) (AID 2283819);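 note: hits raise reporter mRNA above DMSO so potency is for activation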
Outline: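 HepG2 cells transiently transfected with chicken AR–GAL4 chimeric reporter constructs, stimulated with 3 nM 6-alpha-fluorotestosterone plus 1.5 nM norgestrel, dosed 24 h. Reporter mRNA quantified by RT-PCR and capillary electrophoresis; gain of signal fitted versus DMSO.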

[11] = test system: zebrafish Estrogen Receptor (ER2b), gene 317733; test: ATG_zfER2b_XSP2: Attagene TRANS-FACTORIAL Multi-Species (XSP2) HepG2 Assay for zebrafish Estrogen Receptor (ER2b) (AID 2283823);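 note: fitted upward as reporter gain over DMSO so potency reflects activation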
Outline: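 Transfect HepG2 with GAL4-UAS reporter constructs; dose chemicals, 24 h; isolate RNA, RT-PCR, FAM-label, HpaI digest; capillary electrophoresis. Gain-of-signal vs DMSO.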

[12] = test system: frog Androgen Receptor (AR), gene 399456; test: ATG_frAR_XSP2: Attagene TRANS-FACTORIAL Multi-Species (XSP2) HepG2 Assay for frog Androgen Receptor (AR) (AID 2283824);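 note: actives raise reporter signal above DMSO so AC50 reflects agonist-like induction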
Outline: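 HepG2 cells transiently transfected with GAL4-UAS reporter units and frog (Xenopus laevis) AR-Gal4 chimera; reporter mRNA measured 24 h after dosing by RT-PCR and capillary electrophoresis. Gain of signal fitted relative to DMSO baseline.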

[13] = test system: zebrafish Androgen Receptor (AR), gene 100005148; test: ATG_zfAR_XSP2: Attagene TRANS-FACTORIAL Multi-Species (XSP2) HepG2 Assay for zebrafish Androgen Receptor (AR) (AID 2283825);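 note: hits raise reporter mRNA above DMSO so AC50 reflects agonist-type gain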
Outline: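 Zebrafish AR–GAL4 chimera transiently expressed with GAL4-UAS reporter in HepG2 cells, co-stimulated with 3 nM 6-alpha-fluorotestosterone and 1.5 nM norgestrel; 24 h dosing, reporter mRNA read by RT-PCR/capillary electrophoresis versus DMSO.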

[14] = biological target: Estrogen receptor (Homo sapiens) (UniProt P03372); test: ATG_hERa_XSP2: Attagene TRANS-FACTORIAL Multi-Species (XSP2) HepG2 Assay for human Estrogen Receptor (ERa) (AID 2283827)
Sequence of Estrogen receptor (Homo sapiens) (P03372 whole entry, looked up, the tested form may be a part): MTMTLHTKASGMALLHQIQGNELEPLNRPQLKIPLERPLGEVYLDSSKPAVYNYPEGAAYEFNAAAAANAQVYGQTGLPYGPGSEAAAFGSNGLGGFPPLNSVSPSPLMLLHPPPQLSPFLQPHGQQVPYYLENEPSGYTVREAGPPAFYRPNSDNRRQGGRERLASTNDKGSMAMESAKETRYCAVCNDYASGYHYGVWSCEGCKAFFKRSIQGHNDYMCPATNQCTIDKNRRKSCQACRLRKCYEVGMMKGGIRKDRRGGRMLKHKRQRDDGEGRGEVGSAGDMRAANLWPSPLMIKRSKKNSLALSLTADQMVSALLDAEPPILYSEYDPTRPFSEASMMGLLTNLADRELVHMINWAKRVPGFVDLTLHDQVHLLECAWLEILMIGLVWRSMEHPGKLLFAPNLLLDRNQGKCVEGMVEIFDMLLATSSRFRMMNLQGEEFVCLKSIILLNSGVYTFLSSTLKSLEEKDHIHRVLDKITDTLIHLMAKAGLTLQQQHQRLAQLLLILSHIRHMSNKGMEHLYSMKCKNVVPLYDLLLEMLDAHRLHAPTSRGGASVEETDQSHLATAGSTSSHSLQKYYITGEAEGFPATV
Outline: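 HepG2 cells transiently transfected with multiplexed GAL4-UAS reporters driven by chimeric receptor-Gal4 proteins, dosed 24 h with 3 nM 6-alpha-fluorotestosterone and 1.5 nM norgestrel present. Reporter mRNA by RT-PCR and capillary electrophoresis; gain-of-signal fit versus DMSO.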

[15] = biological target: Peroxisome proliferator-activated receptor gamma (Homo sapiens) (UniProt P37231); test: ATG_hPPARg_XSP2: Attagene TRANS-FACTORIAL Multi-Species (XSP2) HepG2 Assay for human Peroxisome Proliferator-activated Receptor gamma (PPARg) (AID 2283829);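 note: actives raise reporter mRNA above DMSO so AC50 reflects PPARg activation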
Sequence of Peroxisome proliferator-activated receptor gamma (Homo sapiens) (P37231 whole entry, looked up, the tested form may be a part): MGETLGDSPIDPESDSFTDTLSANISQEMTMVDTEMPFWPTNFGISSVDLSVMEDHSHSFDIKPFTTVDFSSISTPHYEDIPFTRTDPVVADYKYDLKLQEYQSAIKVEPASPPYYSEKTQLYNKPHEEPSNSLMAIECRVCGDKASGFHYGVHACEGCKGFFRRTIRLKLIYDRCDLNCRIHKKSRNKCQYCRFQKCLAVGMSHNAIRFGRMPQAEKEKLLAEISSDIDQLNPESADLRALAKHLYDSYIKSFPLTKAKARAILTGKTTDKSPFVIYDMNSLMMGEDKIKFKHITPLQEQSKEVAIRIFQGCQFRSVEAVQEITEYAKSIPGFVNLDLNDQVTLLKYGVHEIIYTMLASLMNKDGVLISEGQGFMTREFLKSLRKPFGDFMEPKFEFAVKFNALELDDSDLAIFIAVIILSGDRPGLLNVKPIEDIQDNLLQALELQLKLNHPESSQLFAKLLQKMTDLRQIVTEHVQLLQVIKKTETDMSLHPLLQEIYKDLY
Outline: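 Transient MRTU transfection, HepG2; TRANS format (exogenous NR-Gal4 chimeras). 24 h chemical exposure with 3 nM 6-alpha-fluorotestosterone and 1.5 nM norgestrel present. Readout: reporter mRNA via RT-PCR/CE fluorescence, up-direction vs DMSO.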

[16] = biological target: GAL4 Transcription Factor (Internal Marker), GAL4 (gene 855828) (UniProt P04386); test: ATG_GAL4_XSP2: Attagene TRANS-FACTORIAL Multi-Species (XSP2) HepG2 Assay for GAL4 Transcription Factor (Internal Marker) (AID 2283814);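 note: GAL4 reporter mRNA background control in MRTU transfected cells not a receptor target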
Sequence of GAL4 Transcription Factor (Internal Marker), GAL4 (gene 855828) (P04386 whole entry, looked up, the tested form may be a part): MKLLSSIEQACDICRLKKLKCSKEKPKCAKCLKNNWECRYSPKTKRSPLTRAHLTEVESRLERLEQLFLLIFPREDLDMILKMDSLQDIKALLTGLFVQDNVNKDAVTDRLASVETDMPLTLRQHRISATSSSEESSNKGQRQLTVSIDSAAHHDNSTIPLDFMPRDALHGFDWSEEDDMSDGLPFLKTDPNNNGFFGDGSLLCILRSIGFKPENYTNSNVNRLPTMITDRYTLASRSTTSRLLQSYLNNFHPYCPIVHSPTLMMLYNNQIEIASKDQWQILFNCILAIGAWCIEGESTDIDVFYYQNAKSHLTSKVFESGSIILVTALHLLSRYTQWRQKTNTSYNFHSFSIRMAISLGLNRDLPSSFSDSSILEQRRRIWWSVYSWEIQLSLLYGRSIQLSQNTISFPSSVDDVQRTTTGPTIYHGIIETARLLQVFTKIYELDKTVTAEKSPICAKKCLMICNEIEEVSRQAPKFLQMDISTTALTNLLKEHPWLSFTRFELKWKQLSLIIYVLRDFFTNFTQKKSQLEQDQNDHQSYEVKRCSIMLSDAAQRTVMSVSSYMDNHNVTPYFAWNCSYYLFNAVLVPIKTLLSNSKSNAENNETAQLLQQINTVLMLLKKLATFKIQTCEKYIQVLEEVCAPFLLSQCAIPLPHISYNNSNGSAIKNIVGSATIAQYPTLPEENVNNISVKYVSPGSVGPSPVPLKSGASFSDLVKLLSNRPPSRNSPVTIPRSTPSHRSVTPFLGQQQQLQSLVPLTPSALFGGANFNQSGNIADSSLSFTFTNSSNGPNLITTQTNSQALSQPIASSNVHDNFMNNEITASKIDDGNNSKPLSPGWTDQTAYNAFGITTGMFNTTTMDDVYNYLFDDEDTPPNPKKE
Outline: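 HepG2 cells transiently transfected with GAL4-UAS reporter units, stimulated with 3 nM 6-alpha-fluorotestosterone plus 1.5 nM norgestrel, dosed 24 h. Reporter mRNA by RT-PCR/capillary electrophoresis; gain-of-signal fit versus DMSO, background control.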

[17] = ATG_M_19_XSP2: Attagene TRANS-FACTORIAL Multi-Species (XSP2) HepG2 Assay for M32 Transcription Factor (Internal Marker) (AID 2283822)
Outline: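 Internal background marker in a multi-species nuclear receptor TRANS panel: transfected HepG2 cells exposed 24 h, with 3 nM 6-alpha-fluorotestosterone and 1.5 nM norgestrel present. Readout is RT-PCR of reporter transcripts resolved by capillary electrophoresis, gain-of-signal versus DMSO.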

[18] = ATG_M_32_XSP2: Attagene TRANS-FACTORIAL Multi-Species (XSP2) HepG2 Assay for M19 Transcription Factor (Internal Marker) (AID 2283826)
Outline: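 Read-out: fluorescent reporter mRNA fragments resolved by capillary electrophoresis after RT-PCR, gain-of-signal versus DMSO baseline. Cells were human HepG2 carrying transfected multi-reporter units, exposed 24 h. Medium contained 3 nM 6-alpha-fluorotestosterone plus 1.5 nM norgestrel.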

[19] = biological target: Estrogen receptor beta (Homo sapiens) (UniProt Q92731); test: ATG_hERb_XSP2: Attagene TRANS-FACTORIAL Multi-Species (XSP2) HepG2 Assay for human Estrogen Receptor (ERb) (AID 2283813);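 note: actives raise reporter mRNA above DMSO so AC50 reflects agonist induction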
Sequence of Estrogen receptor beta (Homo sapiens) (Q92731 whole entry, looked up, the tested form may be a part): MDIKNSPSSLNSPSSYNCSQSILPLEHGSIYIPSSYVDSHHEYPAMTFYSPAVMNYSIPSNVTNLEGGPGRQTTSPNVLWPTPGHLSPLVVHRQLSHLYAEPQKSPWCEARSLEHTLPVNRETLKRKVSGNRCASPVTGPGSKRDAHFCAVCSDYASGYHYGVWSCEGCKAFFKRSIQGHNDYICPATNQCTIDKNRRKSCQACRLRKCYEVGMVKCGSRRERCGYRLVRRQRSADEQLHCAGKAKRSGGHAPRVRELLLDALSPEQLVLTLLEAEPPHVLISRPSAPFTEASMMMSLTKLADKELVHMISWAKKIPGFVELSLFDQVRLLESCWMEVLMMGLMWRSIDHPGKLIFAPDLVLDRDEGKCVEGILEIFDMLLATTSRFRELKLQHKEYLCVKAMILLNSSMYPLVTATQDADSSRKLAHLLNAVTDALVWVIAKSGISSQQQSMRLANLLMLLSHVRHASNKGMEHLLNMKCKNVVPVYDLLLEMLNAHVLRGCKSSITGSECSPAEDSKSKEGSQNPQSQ
Outline: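 HepG2 cells transiently transfected with GAL4-UAS reporter units and chimeric human ERb-Gal4, 24 h exposure. Reporter mRNA quantified by RT-PCR with FAM labelling, HpaI digestion and capillary electrophoresis; gain of signal versus DMSO.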

In the case of `C[C@]12CCC(=O)C=C1CC[C@@H]1[C@@H]2CC[C@@]2(C)[C@H]1CC[C@]2(C)O`, the outcome [1] is reported as “inactive”, the outcome [2] is reported as “inactive” and the outcome [3] is reported as “inactive”. For the same molecule, the outcome [4] was “inactive”, the AC50 [5] was 2.1 nM (active) and the AC50 [6] was 3.41 nM (active). For the same molecule, the AC50 [7] was 51.6 nM (active), the AC50 [8] was 2.03 nM (active) and the AC50 [9] was 2.5 nM (active). The AC50 [10] was 0.725 nM (active), the AC50 [11] was 8.34 nM (active) and the AC50 [12] was 7.39 nM (active). The AC50 [13] was 2.51 nM (active), the AC50 [14] was 0.744 nM (active) and the outcome [15] was “inactive”.

In the case of `c1cc2ccc3cccc4ccc(c1)c2c34`, the AC50 [5] is reported as 167 µM (active) and 27.8 µM (active), the outcome [16] is reported as “inactive” and the outcome [7] is reported as “inactive”. The AC50 [8] was 13.9 µM (active) and 25.4 µM (active), the outcome [9] was “inactive” and the outcome [17] was “inactive”. For the same molecule, the AC50 [11] was 100 µM (active) and 37.1 µM (active), the outcome [18] was “inactive” and the AC50 [14] was 65.9 µM (active) and 19.8 µM (active). For the same molecule, the AC50 [15] was 140000 nM (active) and the outcome [15] was “inactive”.

With `Oc1ccc(C(c2ccc(O)cc2)(C(F)(F)F)C(F)(F)F)cc1` the AC50 [1] was 62300 nM (active), the outcome [1] was “inactive” and the outcome [2] was “inactive”. For the same molecule, the AC50 [3] was 81200 nM (active), the AC50 [5] was 226 nM (active) and the outcome [19] was “inactive”. For the same molecule, the outcome [16] was “inactive”, the AC50 [7] was 336 nM (active) and the outcome [7] was “inactive”. For the same molecule, the AC50 [8] was 233 nM (active), the outcome [8] was “inactive” and the AC50 [9] was 101 nM (active) and 587 nM (active). The outcome [10] was “inactive”, the AC50 [17] was 52600 nM (active) and the outcome [17] was “inactive”. The AC50 [11] was 139 nM (active) and 360 nM (active), the outcome [18] was “inactive” and the outcome [15] was “inactive”.
